Measured values as given in PubChem BioAssay (NCI).
About 83,000 compounds went through this panel and 20% of them were active in at least one assay; those are over-represented in the sample as a whole.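 Single-dose data. Exposure time 48 hours. Values below 10 considered active.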 The source made the active and inactive calls.

Experiments:
Experiment in all cases: NCI-60 one-dose screen, 48 h (100 = growth as untreated, 0 = no growth, -100 = all killed)
NCI-H322M lung = settings: 10 µM unless noted
HOP-92 NSCLC = settings: 10 µM unless noted
NCI-H522 lung = settings: 10 µM unless noted
K-562 leukemia = settings: 10 µM unless noted
SNB-19 CNS = settings: 10 µM unless noted
LOX IMVI melanoma = settings: 10 µM unless noted
EKVX NSCLC = settings: 10 µM unless noted
CAKI-1 renal = settings: 10 µM unless noted
CCRF-CEM leukemia = settings: 10 µM unless noted
SR leukemia = settings: 10 µM
OVCAR-4 ovarian = settings: 10 µM unless noted
IGROV1 ovarian = settings: 10 µM
HS 578T breast = settings: 10 µM unless noted
BT-549 breast = settings: 10 µM
A549/ATCC NSCLC = settings: 10 µM unless noted
SN12C renal = settings: 10 µM unless noted
RPMI-8226 leukemia = settings: 10 µM unless noted
HOP-62 NSCLC = settings: 10 µM unless noted
SK-MEL-28 melanoma = settings: 10 µM unless noted

Measured: growth

NS(=O)(=O)c1nc[nH]c1[N+](=O)[O-]
inactive: NCI-H322M lung 110% | HOP-92 NSCLC 68.1% | NCI-H522 lung 109% | K-562 leukemia 101% | SNB-19 CNS 105% | LOX IMVI melanoma 101% | EKVX NSCLC 117% | CAKI-1 renal 97.7% | CCRF-CEM leukemia 106% | SR leukemia 102% | OVCAR-4 ovarian 105% | IGROV1 ovarian 115% | HS 578T breast 112% | BT-549 breast 96.7%

CCOCC1(CCc2ccccc2)C(=O)NC(=S)NC1=O
inactive: NCI-H322M lung 114% | HOP-92 NSCLC 101% | A549/ATCC NSCLC 97.8% | K-562 leukemia 105% | SNB-19 CNS 105% | EKVX NSCLC 116% | SN12C renal 100% | CAKI-1 renal 99.9% | CCRF-CEM leukemia 100% | SR leukemia 92.7% | RPMI-8226 leukemia 104% | OVCAR-4 ovarian 120% | IGROV1 ovarian 107% | HS 578T breast 106% | BT-549 breast 105%

CC[CH2][Pb]([CH2]CC)([CH2]CC)[O]C(=O)C(F)(F)F
active: NCI-H322M lung -98.3% | HOP-62 NSCLC -84.3% | K-562 leukemia 2.17% | LOX IMVI melanoma -82.3% | SK-MEL-28 melanoma -97.2% | CAKI-1 renal -95.2% | OVCAR-4 ovarian -97.4% | IGROV1 ovarian -78.8% | HS 578T breast -10.4%

Cc1cc(NC(=O)NCCOc2ccc(N3C(N)=NC(N)=NC3(C)C)cc2Cl)ccc1S(=O)(=O)F
active: A549/ATCC NSCLC 9.6% | SN12C renal 7.66%
inactive: NCI-H322M lung 43.4% | HOP-62 NSCLC 60.8% | K-562 leukemia 13% | CAKI-1 renal 95.1% | CCRF-CEM leukemia 18.6% | SR leukemia 34.8% | RPMI-8226 leukemia 40.5% | OVCAR-4 ovarian 71.5% | IGROV1 ovarian 32.5%

CC12CCC3C(CC=C4CC(O)CCC43C)C1C/C(=C\N1CCOCC1)C2=O (stereo unspecified)
inactive: NCI-H322M lung 113% | HOP-92 NSCLC 91.3% | NCI-H522 lung 83.3% | K-562 leukemia 108% | SNB-19 CNS 110% | LOX IMVI melanoma 105% | SK-MEL-28 melanoma 106% | EKVX NSCLC 96.1% | SN12C renal 102% | CAKI-1 renal 91% | CCRF-CEM leukemia 94.3% | SR leukemia 98.4% | RPMI-8226 leukemia 102% | OVCAR-4 ovarian 94.4% | IGROV1 ovarian 119% | HS 578T breast 114% | BT-549 breast 93.1%

N#C[Se]CCN1C(=O)C2C(C1=O)[C@H]1C=C[C@@H]2S1 (stereo partly specified)
active: NCI-H322M lung -1.58% | HOP-62 NSCLC -63.3% | A549/ATCC NSCLC -19.3% | SNB-19 CNS -19.1% | LOX IMVI melanoma -46% | SK-MEL-28 melanoma -19.2% | EKVX NSCLC -51.6% | SN12C renal -18.8% | CAKI-1 renal -98.7% | CCRF-CEM leukemia 8.31% | SR leukemia 6.77% | RPMI-8226 leukemia -10.4% | IGROV1 ovarian -54.4% | HS 578T breast -10.3% | BT-549 breast -81%
inactive: K-562 leukemia 24.3% | OVCAR-4 ovarian 25.3%

O=S(=O)(O)c1ccc(-c2ccc([As](=O)(O)O)cc2)cc1
inactive: NCI-H322M lung 104% | HOP-62 NSCLC 98.6% | NCI-H522 lung 88.8% | A549/ATCC NSCLC 94.4% | K-562 leukemia 101% | SNB-19 CNS 97.7% | LOX IMVI melanoma 99.8% | SK-MEL-28 melanoma 103% | EKVX NSCLC 101% | SN12C renal 104% | CCRF-CEM leukemia 99.7% | SR leukemia 101% | RPMI-8226 leukemia 102% | OVCAR-4 ovarian 99.4% | IGROV1 ovarian 107% | HS 578T breast 110% | BT-549 breast 106%

CC1(C)N=C(N)N=C(N)N1c1ccc(OCCCCNC(=O)Nc2cccc(S(=O)(=O)F)c2)c(Cl)c1
inactive: NCI-H322M lung 57.6% | HOP-62 NSCLC 62.8% | A549/ATCC NSCLC 15.4% | K-562 leukemia 17.7% | SNB-19 CNS 45.7% | LOX IMVI melanoma 13.7% | SK-MEL-28 melanoma 60.3% | CAKI-1 renal 96.6% | CCRF-CEM leukemia 23.6% | SR leukemia 45.8% | RPMI-8226 leukemia 38.1% | OVCAR-4 ovarian 97.1% | IGROV1 ovarian 37.9% | BT-549 breast 66.4%
active: SN12C renal 7.54%

O=C1c2ccccc2C(=O)N1[N+](=O)[O-]
active: SNB-19 CNS 6.79%
inactive: NCI-H322M lung 84.4% | NCI-H522 lung 88.7% | A549/ATCC NSCLC 95.4% | K-562 leukemia 105% | LOX IMVI melanoma 91.6% | SK-MEL-28 melanoma 112% | SN12C renal 97.2% | CAKI-1 renal 106% | SR leukemia 95.4% | RPMI-8226 leukemia 101% | OVCAR-4 ovarian 109% | IGROV1 ovarian 109% | HS 578T breast 106% | BT-549 breast 110%

CCCCCCCCCCOc1ccc(C(=O)Oc2ccc(CSP3(=O)OCC4OC(n5ccc(=O)[nH]c5=O)C(F)C4OP(=O)(O)OCC4OC(n5cnc6c(N)ncnc65)C(F)C4O3)cc2)cc1 (stereo unspecified)
inactive: NCI-H322M lung 84.8% | NCI-H522 lung 71.1% | A549/ATCC NSCLC 85.9% | K-562 leukemia 66.1% | SNB-19 CNS 103% | LOX IMVI melanoma 85.3% | SK-MEL-28 melanoma 113% | EKVX NSCLC 111% | SN12C renal 101% | CCRF-CEM leukemia 87.1% | SR leukemia 25.4% | RPMI-8226 leukemia 82.6% | OVCAR-4 ovarian 58.8% | IGROV1 ovarian 95.3% | HS 578T breast 111% | BT-549 breast 87.7%
